Records with an inconclusive call do not appear. Activity calls are given as the source filed them. Rule for the calls: active = hit-call score of the fitted dose curve at least 0.9, where 1 is the maximum; inconclusive = response in the unintended direction; inactive = score below 0.9.

This assay is described as follows: CCTE_Mundy_HCI_iCellGluta_NOG_NeuriteCount: CCTE's Neurite Outgrowth Assay in iCellGluta cells for Neurite Count, Mundy Lab (AID 2284342).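 Note: chemical exposure about 48 hours starting 2 hours after plating.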 The procedure:
CCTE_Mundy_HCI_iCellGluta_NOG is a multiplexed, cell-based-readout assay that uses iCell GlutaNeurons from FUJIFILM Cellular Dynamics, Inc. (FCDI), human glutamatergic enriched neurons derived from induced pluripotent stem (iPS) cells, with measurements taken at 50.33 hours after chemical dosing in a microplate: 96-well plate.CCTE_Mundy_HCI_iCellGluta_NOG_NeuriteCount is one of four components of the CCTE_Mundy_HCI_iCellGluta_NOG assay. It measures neurite outgrowth related to number of neurites using High Content Imaging of fluorescently labelled markers.Data from the assay component CCTE_Mundy_HCI_iCellGluta_NOG_NeuriteCount was analyzed at the endpoint CCTE_Mundy_HCI_iCellGluta_NOG_NeuriteCount in the positive analysis fitting direction relative to DMSO as the negative control and baseline of activity. Using a type of morphology reporter, loss-of-signal activity can be used to understand developmental effects.
Exposure starts 2 hours post-plating by adding 10 ul of the working solution to 90 ul of media in the wells for a 1/10 dilution. Forty-eight hours after chemical treatment cells are fixed by direct addition of 100 ul of warm (37C) Dulbecco's phosphate buffered saline (DPBS) fixative solution containing 8% paraformaldehyde, 8% sucrose, and 0.1% of 3 mg/ml Hoechst 33342 into each well. Primary antibodies are prepared by dilution in Immunocytochemical Staining Buffer (ISB), 10X Dulbecco's PBS, 0.1% Saponin, 5% Bovine Serum Albumin, 0.5% NaN3 (Sodium Azide) and betaIII-tubulin (rabbit anti-betaIII-tubulin, 1:800) followed by Alexa Fluor-488 secondary (1:500) to label neuronal cell bodies and neurites. A Cellomics ArrayScan VTi HCS Reader is used for automated image acquisition and analysis of neurite outgrowth.
For the compound `CCOP(=S)(OCC)OC(Cl)C(Cl)(Cl)Cl` (stereo unspecified), the outcome was inactive.

In the case of `CCOP(=O)(OCC)Oc1cc(C)nc(C(C)C)n1`, the compound was classed as inactive. For the compound `CC(=NC#N)N(C)Cc1ccc(Cl)nc1`, the result was inactive.

As for `CON=C(C(=O)OC)c1ccccc1CON=C(C)c1cccc(C(F)(F)F)c1`, the AC50 (in general, the midpoint of the concentration-response curve, whichever way the signal moves) is 24.6 µM (active).

Consider `CCCCSP(=O)(SCCCC)SCCCC`, for which the compound was classed as inactive.

As to `COP(=O)(OC)OC(Br)C(Cl)(Cl)Br` (stereo unspecified), the AC50 is 16.4 µM (active).

For `CCOP(=O)(NC(C)C)Oc1ccc(SC)c(C)c1` (stereo unspecified), the compound was called inactive. Turning to `O=[N+]([O-])c1cc(C(F)(F)F)c(Cl)c([N+](=O)[O-])c1Nc1ncc(C(F)(F)F)cc1Cl`, the concentration at half-maximal activity (AC50) was 0.937 µM (active). For the compound `CC1=NNC(=O)N(/N=C/c2cccnc2)C1`, the call was inactive. The same measure, in the same setting: the same measure for `CN1COCN(Cc2cnc(Cl)s2)C1=N[N+](=O)[O-]`: “inactive”; for `S=C1NCCN1`: “inactive”; for `CSC1=N[C@@](C)(c2ccccc2)C(=O)N1Nc1ccccc1`: “inactive”. On to `CN(C)[C@@H]1C(=O)C(C(N)=O)=C(O)[C@@]2(O)C(=O)C3=C(O)c4c(O)cccc4[C@@](C)(O)[C@H]3[C@H](O)[C@@H]12`, for which the AC50 was 19.9 µM (active). With `C=C(C)[C@H]1Cc2c(ccc3c2O[C@@H]2COc4cc(OC)c(OC)cc4[C@@H]2C3=O)O1`, the AC50 was 0.907 µM (active). For the compound `CCCSP(=O)(OCC)SCCC`, the call was inactive. As to `CCOP(=S)(Oc1cnc(C(C)(C)C)nc1)OC(C)C` (stereo unspecified), the AC50 is 23.9 µM (active). With `CCOP(=S)(OCC)Oc1ccc([N+](=O)[O-])cc1`, the compound was called inactive. The same measure, in the same setting: the same measure for `C[N+]1(C)CCCCC1`: “inactive”. As to `COP(=O)(NC(C)=O)SC` (stereo unspecified), the compound was called inactive. Regarding `CC(C)N(C(=O)SCC(Cl)=C(Cl)Cl)C(C)C`, the AC50 was 23.2 µM (active).

`CC[C@H](C)[C@H]1O[C@]2(C=C[C@@H]1C)C[C@@H]1C[C@@H](C/C=C(\C)[C@@H](O[C@H]3C[C@H](OC)[C@@H](O[C@H]4C[C@H](OC)[C@@H](NC)[C@H](C)O4)[C@H](C)O3)[C@@H](C)/C=C/C=C3\CO[C@@H]4[C@H](O)C(C)=C[C@@H](C(=O)O1)[C@]34O)O2`: the half-maximal activity concentration (AC50) is 0.824 µM (active).
